“And” between values parts separate entries of the source, which are not always exact repeats. Equal entries are not always repeated. Inconclusive results are not listed. Entries that show only a call come without a potency. Values without a mark were called inactive. The source made the active and inactive calls. Calls follow the shape of the dose curve; as a rule, active = well fitted cell-killing curve with a large enough effect in the repeat runs; inconclusive = weak or mixed curves, or effect the other way; inactive = flat fitted curve, though single readings scatter.
How the values were obtained:
[1] = cAMP Responsive Elements (CRE) small molecule antagonists, cell-based qHTS assay: qHTS cell viability counter screen (AID 2060913); settings: CRE-bla HEK293T viability, CellTiter-Glo luminescence, 5 h; series mostly up to 92.4 µM; also: nearly all actives have a fitted effect of over 40% in size; also: potency is read from the fitted curve at half-maximal effect
Outline: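 Cytotoxicity counter screen multiplexed with the CRE-bla antagonist read: HEK293T cells in DMEM with dialyzed FBS and 25 mM HEPES were treated 3 hrs under 0.25 uM final NKH477, then viability measured by CellTiter-Glo luminescence.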

[2] = cAMP Responsive Elements (CRE) small molecule agonists, cell-based qHTS assay: qHTS cell viability counter screen (AID 2060914); settings: CRE-bla HEK293T viability, CellTiter-Glo luminescence, 5 h; series mostly up to 92.4 µM; also: nearly all actives have a fitted effect of over 50% in size
Outline: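 Cytotoxicity was measured as ATP luminescence (CellTiter-Glo, 30 min at room temperature) in the same wells as the CRE-bla FRET read-out. HEK293T CRE-bla cells had 3 h compound exposure at 37C/5% CO2.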

In the case of `CCCCCCCCOS(=O)(=O)O`, the Potency [1] is reported as “inactive” and the Potency [2] is reported as “inactive”.

For `c1ccc2scnc2c1`, the Potency [1] was “inactive” and the Potency [2] was “inactive”.

For `CCC1CO1` (stereo not drawn), the Potency [1] was “inactive” and the Potency [2] was “inactive”.

With `Nc1cc(C(F)(F)F)ccc1S` the Potency [1] was “inactive” and the Potency [2] was “inactive”.

In the case of `O=C(O)c1c(Cl)cccc1Cl`, the Potency [1] is reported as “inactive” and the Potency [2] is reported as “inactive”.

For `CCCCCCCCCCCCCCCC/C=C/C1CC(=O)OC1=O` (stereo not drawn), the Potency [1] was “inactive” and the Potency [2] was “inactive”.

In the case of `CCOCCOCCOCCO`, the Potency [1] is reported as “inactive” and the Potency [2] is reported as “inactive”.

For `CCCCC(CC)COC(=O)CCCCCCCCC(=O)OCC(CC)CCCC` (stereo not drawn), the Potency [1] was “inactive” and the Potency [2] was “inactive”.

For `CCN(CC)CC(=O)Nc1c(C)cccc1C`, the Potency [1] was “inactive” and the Potency [2] was “inactive”.

For `O=C(O)CN(CC(=O)O)CC(=O)O`, the Potency [1] was “inactive” and the Potency [2] was “inactive”.

In the case of `CC1(C)CC(=O)CC(C)(C)N1`, the Potency [1] is reported as “inactive” and the Potency [2] is reported as “inactive”.

With `Nc1ccc(S(=O)(=O)Nc2cnc3ccccc3n2)cc1` the Potency [1] was “inactive” and the Potency [2] was “inactive”.

In the case of `O=C(O)CNC(=O)CNC(=O)CNC(=O)CSC(=O)c1ccccc1`, the Potency [1] is reported as “inactive” and the Potency [2] is reported as “inactive”.

With `CC1=CCC(C(C)(C)O)CC1` (stereo not drawn) the Potency [1] was “inactive” and the Potency [2] was “inactive”.

With `Cc1cc(O)cc(C)c1Cl` the Potency [1] was “inactive” and the Potency [2] was “inactive”.

For `C=CCOc1c(Br)cc(C(C)(C)c2cc(Br)c(OCC=C)c(Br)c2)cc1Br`, the Potency [1] was “inactive” and the Potency [2] was “inactive”.

In the case of `CC(=O)[C@H]1CC[C@H]2[C@@H]3CCC4=CC(=O)CC[C@]4(C)[C@H]3CC[C@]12C`, the Potency [1] is reported as 60.8 µM (active) and 61.1 µM (active) and the Potency [2] is reported as “inactive”.

For `COC(=O)c1ccc2cc(C(=O)OC)ccc2c1`, the viability change, negative = cytotoxic [1] was 9.85% [at 18.9 µM] and the activity change, negative = cytotoxicity [2] was -17.3% [at 18.9 µM].

In the case of `Cc1ccc(N)cc1[N+](=O)[O-]`, the Potency [1] is reported as “inactive” and the Potency [2] is reported as “inactive”.

For `O=C(O)CCNC(=O)c1ccc(N=Nc2ccc(O)c(C(=O)O)c2)cc1`, the Potency [1] was “inactive” and the Potency [2] was “inactive”.

In the case of `O=C(O)CN1C(=O)c2cccc3cccc(c23)C1=O`, the Potency [1] is reported as “inactive” and the Potency [2] is reported as “inactive”.

For `COc1ccc(C(Cl)=C(c2ccc(OC)cc2)c2ccc(OC)cc2)cc1`, the Potency [1] was “inactive” and the Potency [2] was “inactive”.

With `CC(=O)SCc1ccco1` the Potency [1] was “inactive” and the Potency [2] was “inactive”.

With `O=C1OC(=O)C2CC=CCC12` (stereo not drawn) the Potency [1] was “inactive” and the Potency [2] was “inactive”.

For `CCOc1ccc(O)cc1`, the Potency [1] was “inactive” and the Potency [2] was “inactive”.

In the case of `O=C1CCC(=O)O1`, the Potency [1] is reported as “inactive” and the Potency [2] is reported as “inactive”.

With `CCCCNCCCC` the Potency [1] was “inactive” and the Potency [2] was “inactive”.

For `CC(C)c1c(C(=O)Nc2ccccc2)c(-c2ccccc2)c(-c2ccc(F)cc2)n1CC[C@@H](O)C[C@@H](O)CC(=O)O`, the Potency [1] was “inactive” and the Potency [2] was “inactive”.

For `O=C(CCCCC(=O)Nc1c(I)cc(I)c(C(=O)O)c1I)Nc1c(I)cc(I)c(C(=O)O)c1I`, the Potency [1] was “inactive” and the Potency [2] was “inactive”.

In the case of `CN1[C@@H]2CC[C@H]1CC(OC(=O)C(O)c1ccccc1)C2` (stereo partly drawn), the Potency [1] is reported as “inactive” and the Potency [2] is reported as “inactive”.

For `CCOCCOCC`, the Potency [1] was “inactive” and the Potency [2] was “inactive”.

For `CCC(C)(CCC(C)C)C(=O)[O-].CCC(C)(CCC(C)C)C(=O)[O-].[Zn+2]` (stereo not drawn), the Potency [1] was “inactive” and the Potency [2] was “inactive”.

In the case of `NS(=O)(=O)O`, the Potency [1] is reported as “inactive” and the Potency [2] is reported as “inactive”.

With `CC12CCC(C(=O)C1=O)C2(C)C` (stereo not drawn) the Potency [1] was “inactive” and the Potency [2] was “inactive”.

In the case of `N[C@@H](Cc1cc(I)c(O)c(I)c1)C(=O)O`, the Potency [1] is reported as “inactive” and the Potency [2] is reported as “inactive”.

In the case of `Cc1ccc(NC(=O)c2ccc(CN3CCN(C)CC3)cc2)cc1Nc1nccc(-c2cccnc2)n1`, the Potency [1] is reported as “inactive” and the Potency [2] is reported as “inactive”.

In the case of `NC(=O)NS(=O)(=O)c1ccc(N)cc1`, the Potency [1] is reported as “inactive” and the Potency [2] is reported as “inactive”.

For `Clc1ccc2c(Cl)ccnc2c1`, the Potency [1] was “inactive” and the Potency [2] was “inactive”.

With `O=C1c2cccc3c2[C@H](CCC3)CN1[C@@H]1CN2CCC1CC2` the Potency [1] was “inactive” and the Potency [2] was “inactive”.

In the case of `CC(O)COCC(C)O` (stereo not drawn), the Potency [1] is reported as “inactive” and the Potency [2] is reported as “inactive”.

In the case of `CC(C)COC(=O)c1ccc(O)cc1`, the Potency [1] is reported as “inactive” and the Potency [2] is reported as “inactive”.

With `CN(C)Cc1ccccc1` the Potency [1] was “inactive” and the Potency [2] was “inactive”.

For `NC1=NCC2c3ccccc3Cc3ccccc3N12` (stereo not drawn), the Potency [1] was “inactive” and the Potency [2] was “inactive”.

For `CC(C)CCOC(=O)/C=C/c1ccccc1`, the Potency [1] was “inactive” and the Potency [2] was “inactive”.

With `O=Cc1ccccc1S(=O)(=O)O` the Potency [1] was “inactive” and the Potency [2] was “inactive”.

With `CC(C)(N=C=O)c1cccc(C(C)(C)N=C=O)c1` the Potency [1] was “inactive” and the Potency [2] was “inactive”.

In the case of `COCCCOc1ccnc(CS(=O)c2nc3ccccc3[nH]2)c1C` (stereo not drawn), the Potency [1] is reported as “inactive” and the Potency [2] is reported as “inactive”.

`CCCCCCCCCCCCCCCC(=O)OC` gave a viability change, negative = cytotoxic [1] of 14.8% [at 18.9 µM] and an activity change, negative = cytotoxicity [2] of -20.6% [at 18.9 µM].

For `NC/C=C/C(=O)O`, the Potency [1] was “inactive” and the Potency [2] was “inactive”.

In the case of `COCC(C)N` (stereo not drawn), the Potency [1] is reported as “inactive” and the Potency [2] is reported as “inactive”.

In the case of `CC(C)CCCCCCc1ccc(OCCOCCO)cc1`, the Potency [1] is reported as “inactive” and the Potency [2] is reported as “inactive”.

In the case of `O=C(CO)[C@@H](O)[C@H](O)[C@H](O)CO`, the Potency [1] is reported as “inactive” and the Potency [2] is reported as “inactive”.

With `Nc1ccn([C@@H]2O[C@H](CO)[C@@H](O)C2O)c(=O)n1` (stereo partly drawn) the Potency [1] was “inactive” and the Potency [2] was “inactive”.

With `CC(C)CC(=O)C1C(=O)c2ccccc2C1=O` the Potency [1] was “inactive” and the Potency [2] was “inactive”.
